Out of some 290,000 compounds screened, about 890 (0.31%) were called active. Rule as the data show it: active = inhibition mostly above about 52% (no sharp cut-off); inactive = mostly below about 76%. What follows is part of a selection rich in actives, with near analogues and random picks from the rest.
Experiment: inhibitors of HIV fusion peptide binding, primary screen, biochemical, uHTS, fluorescence dequenching (AID 1986)
Details: cell-free peptide binding, 30 min, stronger effect = higher value
[1] = measured here: repeat confirmation average inhibition, at 18.6 µM

## Cc1c(C(=O)NN)sc(=S)n1C
At 20 µM
  inhibition: -1.3% (inactive)

## Cc1ccccc1N=Cc1cccc(O)c1O
At 20 µM
  inhibition: 64.9% (active)

## Cc1ccc2c(nc3s/c(=C\c4ccc(-c5ccccc5C(=O)O)o4)c(=O)n32)c1C
At 20 µM
  inhibition: 88% (active)
[1]
  inhibition: 121%

## COc1ccc(OC)c(/C=C2\SC(=S)N(Cc3cccnc3)C2=O)c1
At 20 µM
  inhibition: 36.3% (inactive)

## O=C(/C=C/c1cc([N+](=O)[O-])ccc1OC(F)F)Nc1cccc2ccccc12
At 20 µM
  inhibition: 1.3% (inactive)

## O=C(NC1CCCCC1)Oc1cc2oc(=O)sc2cc1Br
At 20 µM
  inhibition: -1.5% (inactive)

## COc1ccccc1-c1ccc(/C=C2\C=CC(=O)O2)o1
At 20 µM
  inhibition: 70.7% (active)
[1]
  inhibition: 59%

## Fc1ccc(CSc2ccc(-c3ccc4c(c3)OCO4)nn2)cc1
At 20 µM
  inhibition: -3.7% (inactive)

## CN(C)S(=O)(=O)c1cccc(-n2sc3ccccc3c2=O)c1
At 20 µM
  inhibition: -1.2% (inactive)

## COc1ccc(NC(=O)/C(C#N)=C/C=C/c2ccco2)cc1
At 20 µM
  inhibition: 80.7% (active)

## Cc1cc(/C=C2\NC(=S)N(C)C2=O)ccc1N1CCCC1
At 20 µM
  inhibition: 143% (inactive)

## O=[N+]([O-])c1cc(/C=N\Nc2nccs2)ccc1O
At 20 µM
  inhibition: 71.1% (active)

## COc1ccc(/C=N\NS(=O)(=O)c2ccc(Br)cc2)cc1COc1ccccc1[N+](=O)[O-]
At 20 µM
  inhibition: -1.1% (inactive)

## O=C(O)c1ccccc1NS(=O)(=O)c1cccc(C(F)(F)F)c1
At 20 µM
  inhibition: 7.8% (inactive)

## COc1ccccc1NC(=O)/C(C#N)=C/C=C/c1ccco1
At 20 µM
  inhibition: 24.1% (inactive)

## COc1cc(C=C(c2nc3ccccc3s2)c2nc3ccccc3s2)cc(OC)c1O
At 20 µM
  inhibition: 26.6% (inactive)

## CCCN1C(=O)/C(=C/c2ccc(N3CCCC3)c(C)c2)NC1=S
At 20 µM
  inhibition: 125% (inactive)

## COc1ccc(O)c(/C=C2/SC(=S)N(Cc3ccccc3)C2=O)c1
At 20 µM
  inhibition: 68.8% (active)
[1]
  inhibition: 51%

## Cc1ccc(C)c(NC(=O)CSc2nnc(CNC(=O)c3ccco3)n2C)c1
At 20 µM
  inhibition: -1.8% (inactive)

## COc1cccc(NC(=O)Cn2nnc(C(=O)Nc3cc(Cl)ccc3OC)c2N)c1
At 20 µM
  inhibition: 1.3% (inactive)

## COc1cc(/C=C2\SC(=Nc3ccc(O)cc3)NC2=O)cc(OC)c1O
At 20 µM
  inhibition: -2.7% (inactive)

## COCCCNC(=O)c1ccc(CS(=O)(=O)c2cccc(C(F)(F)F)c2)o1
At 20 µM
  inhibition: -1.7% (inactive)

## CCOC(=O)c1cnc2c(N=Nc3ccccc3)c(N)nn2c1N
At 20 µM
  inhibition: -0.1% (inactive)

## Cc1cc2nc3c(=O)n(C4CCCCC4)c(=O)[nH]c3nc2cc1N
At 20 µM
  inhibition: 66.8% (active)

## CCCCNC(=O)Oc1cc(CCl)on1
At 20 µM
  inhibition: 0.1% (inactive)

## COc1ccc(/C=C2\SC(=Nc3ccccc3OC)NC2=O)cc1
At 20 µM
  inhibition: 7.1% (inactive)

## O=C1/C(=C\c2cc(Cl)c(O)c(Cl)c2)SC(=S)N1Cc1ccccc1
At 20 µM
  inhibition: 159% (inactive)

## Cc1csc(N/N=C/c2ccc(O)c([N+](=O)[O-])c2)n1
At 20 µM
  inhibition: 0% (inactive)

## O=C(Nc1cccc(NC(=O)c2ccc([N+](=O)[O-])o2)c1)c1ccco1
At 20 µM
  inhibition: 0.6% (inactive)

## CCOC(=O)C(NC(C)=O)(Nc1ccc(S(=O)(=O)Nc2cc(C)on2)cc1)C(F)(F)F (configuration not stated)
At 20 µM
  inhibition: 3.7% (inactive)

## CCOC(=O)c1ccc(N2C(=O)c3n[nH]c(-c4ccco4)c3C2c2cccc([N+](=O)[O-])c2)cc1 (configuration not stated)
At 20 µM
  inhibition: 14.6% (inactive)

## CCOc1ccc(C(=O)Nc2ncccc2Cl)cc1
At 20 µM
  inhibition: 1.2% (inactive)

## CC(/C=C1\SC(=S)N(NS(=O)(=O)c2ccc(C)cc2)C1=O)=C\c1ccccc1
At 20 µM
  inhibition: 56.5% (active)

## COc1cc(OC)cc(C(=O)n2nc(C)cc2C)c1
At 20 µM
  inhibition: -0.7% (inactive)

## Cc1nnc(SCC(=O)N2CCN(c3ccccc3)CC2)n(N)c1=O
At 20 µM
  inhibition: 0.4% (inactive)

## CCCC(=O)NC(Nc1ccc(S(=O)(=O)Nc2cc(C)on2)cc1)(C(=O)OCC)C(F)(F)F (configuration not stated)
At 20 µM
  inhibition: -1.8% (inactive)

## CCOc1ccc(C(=O)NC(=S)Nc2ccccn2)cc1[N+](=O)[O-]
At 20 µM
  inhibition: -0.9% (inactive)

## Cc1cc(S(=O)(=O)N2CCOCC2)ccc1OCC(=O)Nc1cccc(F)c1
At 20 µM
  inhibition: -1.3% (inactive)

## CC1(C)Cc2c(sc(NC(=S)NC(=O)c3ccccc3)c2C(=O)O)CO1
At 20 µM
  inhibition: 2.8% (inactive)

## COc1ccc(O)c(/C=c2/sc3nc4cc(C)c(C)cc4n3c2=O)c1
At 20 µM
  inhibition: -3.1% (inactive)

## COc1ccc(NC(=O)/C(C#N)=C\C=C\c2ccco2)cc1
At 20 µM
  inhibition: 73.2% (inactive)
[1]
  inhibition: -0.6%

## CCCCNC(=O)O/N=C(\N)CS(=O)(=O)C(C)(C)C
At 20 µM
  inhibition: -2.3% (inactive)

## CC(C)c1onc(C(=O)NCCc2ccccc2)c1[N+](=O)[O-]
At 20 µM
  inhibition: -0.8% (inactive)

## Cc1nc(=O)c(-c2ccccc2)c(C)n1CCCCCC(=O)O
At 20 µM
  inhibition: -2.3% (inactive)

## COc1ccc(C=C(c2nc3ccccc3s2)c2nc3ccccc3s2)cc1O
At 20 µM
  inhibition: 57.6% (active)

## CCOC(=O)c1ccc(N2C(=O)c3n[nH]c(-c4ccco4)c3C2c2ccc([N+](=O)[O-])cc2)cc1 (configuration not stated)
At 20 µM
  inhibition: 60.1% (active)

## COc1cc(/C=C2/SC(=S)N(Cc3ccccc3)C2=O)cc(Cl)c1O
At 20 µM
  inhibition: 119% (active)
[1]
  inhibition: 88%

## Cc1ccc2c(nc3s/c(=C/c4cccs4)c(=O)n32)c1C
At 20 µM
  inhibition: -1.1% (inactive)

## CCCC1=C/C(=C/c2ccc(-c3ccccc3OC)o2)C(=O)O1
At 20 µM
  inhibition: 32% (inactive)

## Cn1c(CC(=O)Nc2ccc(Cl)cc2)nnc1SCC(=O)N1CCOCC1
At 20 µM
  inhibition: -1% (inactive)

## CCCCCCn1c(=O)[nH]c2nc3cc(N)c(C)cc3nc2c1=O
At 20 µM
  inhibition: 38.8% (inactive)

## CCCCNC(=O)Oc1c(Br)cc2sc(=O)oc2c1Br
At 20 µM
  inhibition: 54.3% (active)

## COCCCN(C(=S)NC(=O)C(C)(C)C)c1c(N)n(Cc2ccccc2)c(=O)[nH]c1=O
At 20 µM
  inhibition: -2.2% (inactive)

## Nc1ccc2nc3c(=O)n(C4CCCCC4)c(=O)[nH]c3nc2c1
At 20 µM
  inhibition: 146% (inactive)

## Clc1cccc(CN2CCN(c3nc4nonc4nc3NC3CC3)CC2)c1
At 20 µM
  inhibition: 3.4% (inactive)

## COc1ccccc1-c1ccc(/C=C2/C=C(C)OC2=O)o1
At 20 µM
  inhibition: 48.6% (inactive)

## COC(=O)c1cc(S(=O)(=O)NCCc2ccc(Cl)cc2)c[nH]1
At 20 µM
  inhibition: 1.3% (inactive)

## COc1ccccc1N=C1NC(=O)/C(=C/c2ccc(N(C)C)cc2)S1
At 20 µM
  inhibition: 52.4% (active)

## COc1cc(/C=C2/SC(=S)N(Cc3ccccc3)C2=O)ccc1O
At 20 µM
  inhibition: 6% (inactive)

## Cn1nnnc1SCc1ccccc1F
At 20 µM
  inhibition: 2.4% (inactive)

## Cc1cc(N2C(=O)C(O)=C(C(=O)c3ccco3)C2c2ccc([N+](=O)[O-])cc2)no1 (configuration not stated)
At 20 µM
  inhibition: 1.4% (inactive)

## CCOC(=O)C(C)N1C(=O)S/C(=C\c2ccc(-c3ccccc3C(=O)O)o2)C1=O (configuration not stated)
At 20 µM
  inhibition: 22.7% (inactive)

## CC(/C=C1\SC(=S)N(NC(=O)c2ccc(C)cc2)C1=O)=C\c1ccccc1
At 20 µM
  inhibition: 6.4% (inactive)

## CCOC(=O)C(NC(=O)CC)(Nc1ccc(S(=O)(=O)Nc2cc(C)on2)cc1)C(F)(F)F (configuration not stated)
At 20 µM
  inhibition: 59.8% (active)

## COC(=O)c1cc(OC)c(OC)cc1NC(=O)c1csc(C)c1
At 20 µM
  inhibition: -1.1% (inactive)

## CC(N=C(NS(=O)(=O)c1ccc(Cl)cc1)c1ccccc1)C(=O)O (configuration not stated)
At 20 µM
  inhibition: -0.1% (inactive)

## O=C(O)c1ccccc1-c1ccc(/C=c2\sc3nc4cc(Br)cnc4n3c2=O)o1
At 20 µM
  inhibition: 56.9% (inactive)
[1]
  inhibition: 28.9%

## CC(/C=C1\SC(=S)N(NS(=O)(=O)c2ccccc2)C1=O)=C\c1ccccc1
At 20 µM
  inhibition: 40.6% (inactive)

## COc1cc(/C=C2/SC(=Nc3ccc(O)cc3)NC2=O)cc(OC)c1O
At 20 µM
  inhibition: -2.4% (inactive)

## O=C(O)COc1ccccc1C(Nc1cccnc1)c1cc(Cl)c2cccnc2c1O (configuration not stated)
At 20 µM
  inhibition: 77.6% (active)

## CCS(=O)(=O)Nc1cccc(C2=NN(S(C)(=O)=O)C(c3cccs3)C2)c1 (configuration not stated)
At 20 µM
  inhibition: 0.5% (inactive)

## Cc1cc2nc3s/c(=C/c4ccc(-c5ccccc5C(=O)O)o4)c(=O)n3c2cc1C
At 20 µM
  inhibition: 116% (active)
[1]
  inhibition: 108%

## O=C(O)c1ccccc1NS(=O)(=O)c1cccc(-n2sc3ccccc3c2=O)c1
At 20 µM
  inhibition: 54.9% (active)

## COc1cc(/C=C2\SC(=Nc3ccccc3)NC2=O)cc(Cl)c1O
At 20 µM
  inhibition: 90% (active)
[1]
  inhibition: 60.8%

## O=C(N/N=C/c1cc2c(cc1Br)OCO2)c1cc2ccccc2o1
At 20 µM
  inhibition: -0.4% (inactive)

## Cc1cccn2cc(CCNC(=O)c3ccco3)nc12
At 20 µM
  inhibition: -0.6% (inactive)

## O=C(O)COc1ccccc1C(Nc1ccccn1)c1cc(Cl)c2cccnc2c1O (configuration not stated)
At 20 µM
  inhibition: 56.9% (active)

## COc1cc(C=C(c2nc3ccccc3s2)c2nc3ccccc3s2)ccc1O
At 20 µM
  inhibition: 8.2% (inactive)

## COc1cccc(NC(=O)Cc2c(O)c3ccccc3[nH]c2=O)c1
At 20 µM
  inhibition: -2.3% (inactive)

## Cc1cc(/C=C2/C(=O)N(C)C(=S)N2C)ccc1N1CCCC1
At 20 µM
  inhibition: 54.2% (active)

## COc1ccccc1C(NC(C)=O)c1cc(Cl)c2cccnc2c1O (configuration not stated)
At 20 µM
  inhibition: -2.4% (inactive)

## Oc1cccc(C=Nc2cccc3ccccc23)c1O
At 20 µM
  inhibition: 36.3% (inactive)

## Cc1ccc(N=Cc2cccc(O)c2O)c(C)c1
At 20 µM
  inhibition: -1.8% (inactive)

## Oc1c(C(Nc2ccccn2)c2cccnc2)cc(Cl)c2cccnc12 (configuration not stated)
At 20 µM
  inhibition: -3.6% (inactive)

## CCOC(=O)c1ccc(N2C(=O)c3n[nH]c(C)c3C2c2ccco2)cc1 (configuration not stated)
At 20 µM
  inhibition: -0.8% (inactive)

## CCOc1ccc(C(C)NC(=O)c2cccnc2OCC)cc1OCC (configuration not stated)
At 20 µM
  inhibition: -0.2% (inactive)

## CCOc1ccc(C2C(C(=O)c3ccco3)=C(O)C(=O)N2Cc2cccnc2)cc1 (configuration not stated)
At 20 µM
  inhibition: 0.5% (inactive)

## COc1cc(/C=C2\SC(=Nc3ccccc3OC)NC2=O)ccc1O
At 20 µM
  inhibition: 8.2% (inactive)

## CCC12CN3CCN(CC(C3)/C1=N\NC(=O)c1ccc(F)cc1)C2
At 20 µM
  inhibition: 0.1% (inactive)

## O=C(NC(c1ccccc1)c1cc(Cl)c2cccnc2c1O)c1cccnc1 (configuration not stated)
At 20 µM
  inhibition: 0.8% (inactive)

## O=S(=O)(NCCC1CC1(Cl)Cl)c1ccccc1 (configuration not stated)
At 20 µM
  inhibition: -2% (inactive)

## O=[N+]([O-])c1cc(/C=N\Nc2nc(-c3ccccc3)cs2)ccc1O
At 20 µM
  inhibition: 33.1% (inactive)

## CCOc1ccc(C(Nc2cccnc2)c2cc(Cl)c3cccnc3c2O)cc1 (configuration not stated)
At 20 µM
  inhibition: 17.1% (inactive)

## COc1ccc(/C=C2/SC(=S)N(Cc3ccccc3)C2=O)cc1O
At 20 µM
  inhibition: -3.1% (inactive)
